Assay results: PubChem BioAssay (NCI)
This is part of a sample that, as a whole, favours compounds with a hit. Of some 83,000 tested, about 20% had one in any assay.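 Compound tested at a single concentration for 48 hours in 96-well plates; a percent growth value below 10 was scored as active.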 Active and inactive are the calls of the source.

How the values were obtained:
Assay in all cases: NCI-60 one-dose screen, 48 h (100 = growth as untreated, 0 = no growth, -100 = all killed)
NCI-H522 lung = conditions: 10 µM unless noted
COLO 205 colon = conditions: 10 µM
HT29 colon = conditions: 10 µM unless noted
SNB-75 CNS = conditions: 10 µM unless noted
PC-3 prostate = conditions: 10 µM unless noted
EKVX NSCLC = conditions: 10 µM unless noted
TK-10 renal = conditions: 10 µM unless noted
A498 renal = conditions: 10 µM unless noted
SR leukemia = conditions: 10 µM
RPMI-8226 leukemia = conditions: 10 µM unless noted
OVCAR-4 ovarian = conditions: 10 µM unless noted
SK-OV-3 ovarian = conditions: 10 µM unless noted
HS 578T breast = conditions: 10 µM unless noted
BT-549 breast = conditions: 10 µM
HCT-116 colon = conditions: 10 µM unless noted
A549/ATCC NSCLC = conditions: 10 µM unless noted
SN12C renal = conditions: 10 µM unless noted
CAKI-1 renal = conditions: 10 µM unless noted

Measured: growth

N#[N+]c1cnc([O-])[nH]c1=O
inactive: NCI-H522 lung 14.4% | COLO 205 colon 94.2% | HT29 colon 105% | SNB-75 CNS 74.7% | PC-3 prostate 92.7% | EKVX NSCLC 114% | TK-10 renal 92.6% | A498 renal 85.9% | SR leukemia 64.8% | RPMI-8226 leukemia 60.2% | OVCAR-4 ovarian 100% | SK-OV-3 ovarian 94% | HS 578T breast 83.5% | BT-549 breast 114% | HCT-116 colon 108%

COc1ccc(C(=O)c2ccc([As]=O)cc2)cc1 (configuration not stated)
active: NCI-H522 lung -84.1% | A549/ATCC NSCLC -71.8% | HT29 colon -68.9% | SNB-75 CNS -97% | EKVX NSCLC -98.1% | SN12C renal -52.8% | TK-10 renal -100% | CAKI-1 renal -98.7% | SR leukemia -23.8% | RPMI-8226 leukemia -24% | OVCAR-4 ovarian -91.4% | SK-OV-3 ovarian -99.8% | HS 578T breast -1.54% | BT-549 breast -99.6% | HCT-116 colon -83.3%

C[C@]12CCC(=O)CC1CC[C@@H]1C2CC[C@@]2(C)C1CC[C@@H]2OC(=O)CC[Se][Se]CCC(=O)O[C@H]1CCC2[C@@H]3CCC4CC(=O)CC[C@]4(C)C3CC[C@@]21C (some centres not stated)
inactive: NCI-H522 lung 88.3% | A549/ATCC NSCLC 101% | COLO 205 colon 122% | HT29 colon 83.1% | SNB-75 CNS 109% | PC-3 prostate 89.4% | EKVX NSCLC 31.9% | SN12C renal 103% | TK-10 renal 77.4% | CAKI-1 renal 84.6% | A498 renal 84.6% | RPMI-8226 leukemia 93.6% | OVCAR-4 ovarian 83.2% | SK-OV-3 ovarian 160% | HS 578T breast 52.9% | BT-549 breast 96.8% | HCT-116 colon 95.5%
